Measurements reported in paper PMC7862700, “An all-to-all approach to the identification of sequence-specific readers for epigenetic DNA modifications on cytosine”.

Legend:
Experiment in all cases: DAPPL (digital affinity profiling via proximity ligation, sequencing); 10 mM Tris-HCl pH 7.5, 50 mM NaCl, 1 mM DTT, 4% glycerol, room temperature, 30 min; GST-TFs on glutathione beads, 16-mer random dsDNA library, 0.1% formaldehyde crosslink after washing; high values mean tight binding
Details in all cases: protein: recombinant; tags: N-terminal GST; dsDNA, one strand shown
[1] = target: T1, GABPA (Homo sapiens, UniProt Q06546 1-454)
T1 sequence: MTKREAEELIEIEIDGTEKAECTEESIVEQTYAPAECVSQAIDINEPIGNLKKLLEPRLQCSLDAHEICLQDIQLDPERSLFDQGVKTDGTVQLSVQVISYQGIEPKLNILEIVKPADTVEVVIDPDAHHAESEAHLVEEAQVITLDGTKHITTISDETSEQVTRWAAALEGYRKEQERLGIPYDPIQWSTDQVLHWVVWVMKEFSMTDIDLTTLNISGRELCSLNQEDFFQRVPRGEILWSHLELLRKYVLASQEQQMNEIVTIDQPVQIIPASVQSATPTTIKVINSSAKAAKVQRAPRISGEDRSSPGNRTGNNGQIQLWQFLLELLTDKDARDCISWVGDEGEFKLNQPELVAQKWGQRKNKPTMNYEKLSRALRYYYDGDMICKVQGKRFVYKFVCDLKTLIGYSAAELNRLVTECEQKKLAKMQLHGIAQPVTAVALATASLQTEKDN
How it was run: (§1)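 Binding signal is each hexamer's read frequency for a factor divided by its frequency in the tag-only sample. The factors were GST-fused human transcription factors from yeast, captured on glutathione beads, DNA-barcoded and pooled with that sample. Pools were incubated with 200 nmole of a random double-stranded 16-mer DNA library in Tris/NaCl/DTT/glycerol buffer at room temperature for 30 min, then washed, crosslinked with 0.1% formaldehyde, proximity-ligated with BsaI/T4 ligase (1 h, 37 °C), PCR-amplified and sequenced on an Illumina NextSeq500.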

[2] = target: T2, ERG (Homo sapiens, UniProt P11308 1-479)
T2 sequence: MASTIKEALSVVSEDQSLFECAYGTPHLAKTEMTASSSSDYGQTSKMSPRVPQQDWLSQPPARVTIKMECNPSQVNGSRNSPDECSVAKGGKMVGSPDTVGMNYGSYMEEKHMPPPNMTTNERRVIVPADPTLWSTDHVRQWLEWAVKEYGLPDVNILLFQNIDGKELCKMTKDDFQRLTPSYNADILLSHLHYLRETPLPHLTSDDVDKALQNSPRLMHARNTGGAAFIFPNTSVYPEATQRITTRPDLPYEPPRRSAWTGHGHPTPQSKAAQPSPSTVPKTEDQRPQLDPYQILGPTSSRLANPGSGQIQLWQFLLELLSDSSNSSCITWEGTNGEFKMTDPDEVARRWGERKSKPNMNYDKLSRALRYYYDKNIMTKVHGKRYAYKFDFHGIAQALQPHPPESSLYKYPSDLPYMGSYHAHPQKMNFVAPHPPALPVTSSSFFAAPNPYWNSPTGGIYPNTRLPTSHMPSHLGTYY
How it was run: as §1

[3] = target: ELF1 (Homo sapiens, UniProt P32519 1-619)
How it was run: as §1

[4] = target: T3, EHF (Homo sapiens, UniProt Q9NZC4 1-300)
T3 sequence: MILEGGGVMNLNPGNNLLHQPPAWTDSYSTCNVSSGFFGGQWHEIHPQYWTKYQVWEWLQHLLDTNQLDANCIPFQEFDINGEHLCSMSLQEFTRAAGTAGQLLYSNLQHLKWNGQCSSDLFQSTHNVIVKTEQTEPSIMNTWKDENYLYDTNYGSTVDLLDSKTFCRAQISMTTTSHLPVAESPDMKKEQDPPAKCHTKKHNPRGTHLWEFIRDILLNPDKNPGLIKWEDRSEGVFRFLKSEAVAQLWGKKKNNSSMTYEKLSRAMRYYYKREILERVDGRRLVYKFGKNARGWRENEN
How it was run: as §1

[5] = target: SPIB (Homo sapiens, UniProt Q01892 1-262)
How it was run: as §1

[6] = target: ETV5 (Homo sapiens, UniProt P41161 1-510)
How it was run: as §1

[7] = target: ELF4 (Homo sapiens, UniProt Q99607 1-663)
How it was run: as §1

[8] = target: T4, ETV2 (Homo sapiens, UniProt O00321 1-342)
T4 sequence: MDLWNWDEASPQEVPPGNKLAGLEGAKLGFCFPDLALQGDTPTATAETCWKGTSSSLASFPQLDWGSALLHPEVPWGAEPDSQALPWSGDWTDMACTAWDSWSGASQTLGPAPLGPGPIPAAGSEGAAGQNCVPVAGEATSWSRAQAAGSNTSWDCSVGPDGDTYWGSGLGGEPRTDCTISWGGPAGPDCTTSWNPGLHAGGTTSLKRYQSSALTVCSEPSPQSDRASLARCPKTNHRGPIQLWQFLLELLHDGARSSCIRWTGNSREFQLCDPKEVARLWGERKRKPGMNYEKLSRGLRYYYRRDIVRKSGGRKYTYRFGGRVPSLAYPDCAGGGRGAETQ
How it was run: as §1

[9] = target: ETV1 (Homo sapiens, UniProt P50549 1-477)
How it was run: as §1

[10] = target: T5, ETV3L (Homo sapiens, UniProt Q6ZN32 1-361)
T5 sequence: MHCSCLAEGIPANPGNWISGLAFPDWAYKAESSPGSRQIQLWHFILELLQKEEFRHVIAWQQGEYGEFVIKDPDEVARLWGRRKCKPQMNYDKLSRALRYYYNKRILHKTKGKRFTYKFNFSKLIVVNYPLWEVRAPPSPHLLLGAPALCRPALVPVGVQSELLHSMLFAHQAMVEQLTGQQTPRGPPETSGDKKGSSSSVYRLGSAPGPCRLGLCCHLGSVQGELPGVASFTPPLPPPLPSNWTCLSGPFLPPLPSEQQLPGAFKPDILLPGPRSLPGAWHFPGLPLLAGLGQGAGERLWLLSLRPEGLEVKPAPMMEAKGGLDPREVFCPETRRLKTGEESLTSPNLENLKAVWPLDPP
How it was run: as §1

[11] = target: T6, ETS2 (Homo sapiens, UniProt P15036 1-469)
T6 sequence: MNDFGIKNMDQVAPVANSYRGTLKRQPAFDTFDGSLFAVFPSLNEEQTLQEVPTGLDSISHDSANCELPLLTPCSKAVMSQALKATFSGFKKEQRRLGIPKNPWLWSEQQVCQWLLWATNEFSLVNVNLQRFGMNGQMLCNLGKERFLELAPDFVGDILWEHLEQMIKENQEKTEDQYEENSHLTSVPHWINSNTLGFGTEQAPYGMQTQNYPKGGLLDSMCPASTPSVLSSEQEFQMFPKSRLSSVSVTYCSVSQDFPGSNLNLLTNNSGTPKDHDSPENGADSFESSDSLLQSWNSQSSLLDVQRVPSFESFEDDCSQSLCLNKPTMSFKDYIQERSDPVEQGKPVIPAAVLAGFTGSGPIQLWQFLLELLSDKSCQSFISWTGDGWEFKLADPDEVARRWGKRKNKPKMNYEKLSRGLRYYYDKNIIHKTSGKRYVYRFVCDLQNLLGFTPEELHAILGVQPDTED
How it was run: as §1

[12] = target: T7, ETV7 (Homo sapiens, UniProt Q9Y603 1-341)
T7 sequence: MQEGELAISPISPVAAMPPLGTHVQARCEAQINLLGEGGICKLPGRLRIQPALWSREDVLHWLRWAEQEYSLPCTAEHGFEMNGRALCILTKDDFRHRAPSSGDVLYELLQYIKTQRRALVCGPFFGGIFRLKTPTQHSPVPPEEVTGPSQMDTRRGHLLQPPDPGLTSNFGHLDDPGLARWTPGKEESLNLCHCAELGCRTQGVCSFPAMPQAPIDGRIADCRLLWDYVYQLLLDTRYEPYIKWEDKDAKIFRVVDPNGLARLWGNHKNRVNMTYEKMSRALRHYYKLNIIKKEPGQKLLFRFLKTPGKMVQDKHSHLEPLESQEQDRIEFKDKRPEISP
How it was run: as §1

ELF1, sequence (P32519 whole entry): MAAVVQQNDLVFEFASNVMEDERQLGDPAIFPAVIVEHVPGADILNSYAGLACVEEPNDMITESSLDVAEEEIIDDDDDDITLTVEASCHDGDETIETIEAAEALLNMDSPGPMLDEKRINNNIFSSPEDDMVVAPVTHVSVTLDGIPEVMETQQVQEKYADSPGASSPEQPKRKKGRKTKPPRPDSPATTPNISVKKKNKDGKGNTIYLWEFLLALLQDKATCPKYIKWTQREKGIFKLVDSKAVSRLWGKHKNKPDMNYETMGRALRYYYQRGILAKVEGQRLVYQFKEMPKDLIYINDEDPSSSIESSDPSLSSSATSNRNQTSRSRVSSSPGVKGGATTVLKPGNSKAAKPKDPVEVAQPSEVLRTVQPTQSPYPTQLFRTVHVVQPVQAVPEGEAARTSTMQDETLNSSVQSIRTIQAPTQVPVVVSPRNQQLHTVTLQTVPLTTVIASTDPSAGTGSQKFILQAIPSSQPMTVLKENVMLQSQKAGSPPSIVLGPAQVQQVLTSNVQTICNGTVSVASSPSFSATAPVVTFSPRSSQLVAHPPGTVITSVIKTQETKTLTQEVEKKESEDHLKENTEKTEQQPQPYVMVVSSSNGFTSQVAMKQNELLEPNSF
ETV5, sequence (P41161 whole entry): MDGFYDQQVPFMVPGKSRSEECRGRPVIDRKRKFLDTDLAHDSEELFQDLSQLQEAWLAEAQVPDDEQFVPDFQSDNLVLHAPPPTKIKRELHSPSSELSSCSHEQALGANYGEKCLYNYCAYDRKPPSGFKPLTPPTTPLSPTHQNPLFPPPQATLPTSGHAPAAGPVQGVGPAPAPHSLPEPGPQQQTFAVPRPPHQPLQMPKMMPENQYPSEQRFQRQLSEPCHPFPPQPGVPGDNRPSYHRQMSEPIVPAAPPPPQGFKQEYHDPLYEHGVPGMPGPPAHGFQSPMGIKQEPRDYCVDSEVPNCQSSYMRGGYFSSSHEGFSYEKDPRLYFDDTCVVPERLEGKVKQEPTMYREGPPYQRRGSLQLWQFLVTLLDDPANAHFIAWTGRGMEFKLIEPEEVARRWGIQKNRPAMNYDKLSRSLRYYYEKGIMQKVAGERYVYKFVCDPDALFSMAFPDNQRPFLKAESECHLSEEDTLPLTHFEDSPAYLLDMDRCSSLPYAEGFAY
ELF4, sequence (Q99607 whole entry): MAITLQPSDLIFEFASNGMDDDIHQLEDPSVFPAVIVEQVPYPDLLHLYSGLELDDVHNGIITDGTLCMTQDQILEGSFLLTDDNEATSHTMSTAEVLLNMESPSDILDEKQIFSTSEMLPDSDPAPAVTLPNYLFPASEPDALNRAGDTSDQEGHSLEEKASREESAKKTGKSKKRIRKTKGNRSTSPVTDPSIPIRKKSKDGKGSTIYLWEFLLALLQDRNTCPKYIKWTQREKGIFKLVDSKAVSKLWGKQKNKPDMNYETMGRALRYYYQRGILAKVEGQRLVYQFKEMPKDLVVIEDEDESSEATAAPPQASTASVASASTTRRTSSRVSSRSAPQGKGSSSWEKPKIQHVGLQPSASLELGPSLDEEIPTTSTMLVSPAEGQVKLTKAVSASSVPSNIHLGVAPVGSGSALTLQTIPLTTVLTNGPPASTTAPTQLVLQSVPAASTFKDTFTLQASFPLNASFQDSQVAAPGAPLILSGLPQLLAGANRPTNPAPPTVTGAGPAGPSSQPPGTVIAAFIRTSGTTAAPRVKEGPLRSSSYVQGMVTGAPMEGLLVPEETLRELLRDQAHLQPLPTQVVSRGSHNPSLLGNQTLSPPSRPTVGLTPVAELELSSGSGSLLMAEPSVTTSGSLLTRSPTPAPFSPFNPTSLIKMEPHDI
SPIB, sequence (Q01892 whole entry): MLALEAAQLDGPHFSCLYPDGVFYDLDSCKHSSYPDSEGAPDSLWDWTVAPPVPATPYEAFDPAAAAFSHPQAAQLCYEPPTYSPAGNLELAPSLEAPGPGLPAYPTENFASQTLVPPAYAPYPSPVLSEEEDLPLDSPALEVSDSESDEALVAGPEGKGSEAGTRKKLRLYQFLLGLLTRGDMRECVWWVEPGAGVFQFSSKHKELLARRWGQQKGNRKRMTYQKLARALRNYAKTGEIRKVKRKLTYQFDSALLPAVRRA
ETV1, sequence (P50549 whole entry): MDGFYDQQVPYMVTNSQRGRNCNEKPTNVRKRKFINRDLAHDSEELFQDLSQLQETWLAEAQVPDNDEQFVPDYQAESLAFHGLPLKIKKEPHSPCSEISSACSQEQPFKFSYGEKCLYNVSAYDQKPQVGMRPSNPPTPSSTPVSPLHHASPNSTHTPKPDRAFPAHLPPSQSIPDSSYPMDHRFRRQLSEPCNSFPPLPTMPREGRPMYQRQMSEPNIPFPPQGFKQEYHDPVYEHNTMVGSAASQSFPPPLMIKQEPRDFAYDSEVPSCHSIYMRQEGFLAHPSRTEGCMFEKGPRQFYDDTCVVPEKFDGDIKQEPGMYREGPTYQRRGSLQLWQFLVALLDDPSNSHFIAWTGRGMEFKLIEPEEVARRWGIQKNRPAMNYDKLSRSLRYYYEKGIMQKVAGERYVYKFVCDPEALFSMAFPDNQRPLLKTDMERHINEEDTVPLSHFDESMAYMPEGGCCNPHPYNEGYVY

## AGAAAA
[1]
  binding signal: 1.03 fold enrichment (6-mer frequency, TF over GST control)
[2]
  binding signal: 1.02 fold enrichment (6-mer frequency, TF over GST control)
[3]
  binding signal: 1.02 fold enrichment (6-mer frequency, TF over GST control)
[4]
  binding signal: 1.02 fold enrichment (6-mer frequency, TF over GST control)
[5]
  binding signal: 1.08 fold enrichment (6-mer frequency, TF over GST control)
[6]
  binding signal: 1.02 fold enrichment (6-mer frequency, TF over GST control)
[7]
  binding signal: 1.04 fold enrichment (6-mer frequency, TF over GST control)
[8]
  binding signal: 1.1 fold enrichment (6-mer frequency, TF over GST control)
[9]
  binding signal: 1.05 fold enrichment (6-mer frequency, TF over GST control)
[10]
  binding signal: 1 fold enrichment (6-mer frequency, TF over GST control)
[11]
  binding signal: 1.09 fold enrichment (6-mer frequency, TF over GST control)
[12]
  binding signal: 1.04 fold enrichment (6-mer frequency, TF over GST control)
